Compounds with a hit are over-represented: about 2.6% of the library has one in this group of screens.
HSP90 refold inh = inhibitors of HSP90 luciferase refolding in rabbit reticulocyte lysate | luciferase refolding luminescence, 3 h | inhibition, % at 5.6 µM | 290,000 compounds, 0.91% hits | AID 1789;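 active = inhibition above the screen-wide mean plus 3 SD, computed separately per campaign, cut at about 16% in these data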;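 note: inhibitors lower the luminescence because luciferase stays unfolded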
TWEAK-Fn14 inh = inhibitors of TWEAK-Fn14 interaction signaling. TWEAK-stimulated Fn14 reporter cells, luciferase luminescence, 8 h. inhibition, % at 10 µM. 360,000 compounds, 2% hits. AID 1159606; in the data active = inhibition above about 50%
EBV LMP1 NFkB = reduces LMP1-driven NF-kappaB luciferase signal | inhibition, % at 12.5 µM | 350,000 compounds, 0.69% hits | LMP1-induced NF-kappaB luciferase reporter cells, luminescence | AID 504558; in the data active = inhibition above about 41%; inconclusive = no clear call, values can overlap the other calls
TROY signal inh = TROY signaling inhibition; AID 1347056; inhibition, % at 10 µM; 360,000 compounds, 0.98% hits; Q293 LMP1-TROYcd NF-kB luciferase reporter, 4 h;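 active = compounds whose plate-normalised and pattern-corrected inhibition of the luciferase reporter signal at the single screening dose is 50% or more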
aDG glyco up = increases alpha dystroglycan glycosylation; Pro5-aDG cells, alpha-DG glycosylation AlphaScreen (IIH6); 0% Pro5, 100% B10-LARGE cell signal; activation, % at 10 µM; 360,000 compounds, 0.22% hits; AID 624168;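 active = activation of at least 8% versus controls, or a plate z-score of at least 8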;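 note: Pro5 are CHO cells carrying HIG-tagged alpha-DG that lacks glycosylation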
LGR2 inh = Drosophila LGR2 receptor signaling inhibition; inhibition, % at 9.99 µM; HEK293 LGR2, CRE-luciferase, bursicon-stimulated, 4 h; 380,000 compounds, 0.35% hits;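 active = drop in luminescence signal, shown as inhibition above about 50% in the replicate tests, limit read from the data, passing the limit was not always enough; inconclusive = probably only some replicates passing the limit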;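 note: agonist challenge used bursicon conditioned medium at about half maximal strength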
aDG conf = alpha-DG glycosylation activation, confirmation; shares compounds with aDG glyco up; Pro5-aDG cells, IIH6 AlphaLISA; scaled to LARGE-overexpressing B10 cells as 100%; activation, % at 10 µM (by protocol); 600 compounds, 17% hits; AID 651671;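 active = activation of at least 7% in one or more replicates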;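 note: cells exposed to compound for two days before detection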
A number is an active result; . = inactive; ? = inconclusive; / = no result shown.

SMILES | HSP90 refold inh | TWEAK-Fn14 inh | EBV LMP1 NFkB | TROY signal inh | aDG glyco up | LGR2 inh | aDG conf
COc1ccc(-c2ccc3c(c2)S(=O)(=O)c2cccc(C(=O)NCc4cccc(OC(F)(F)F)c4)c2C3=O)cc1OC | / | . | . | . | 18 | / | .
C/C=C/c1cccc(-c2nc(C(=O)N(C)C)cc3c2[C@@H](CCO)N([S@](=O)C(C)(C)C)C3)c1 | / | / | / | / | / | . | /
CCCCN(C)CCNC(=O)c1cc(-c2cccnc2)nc2ccc(S(=O)(=O)N3CCC(C)CC3)cc12 | . | . | . | . | 5.4 | . | 4.2
COCCn1c(SCC#N)nnc1-c1ccc(OC)cc1 | . | . | . | . | 4.7 | . | .
C[C@@H]1CN([C@H](C)CO)C(=O)c2cc(C#CCN(C)C)cnc2O[C@@H]1CN(C)Cc1cccc(C(=O)O)c1 | / | / | / | / | / | . | /
Cc1nc(N2CCN(C(=O)c3ccco3)CC2)c(C#N)c2c1CCCC2 | . | . | . | . | . | . | /
CN(C)C(=O)c1cn(-c2ccccc2)nc1-c1cccs1 | . | . | . | . | 62 | / | .
CCOc1ccc(-n2cc(C(=O)N3CCCCCC3)c3cc(OC)c(OC)cc3c2=O)cc1 | . | . | . | . | 5.5 | / | 9.9
Cc1cc(C)c2oc(-c3cccc(N)c3)nc2c1 | . | . | . | . | . | / | /
CN1C(=O)c2cccc(NCCCCCCN3C(=O)c4ccccc4C3=O)c2C1=O | . | . | . | . | 4.5 | / | .
O=Cc1ccc(OCc2cccc(C(F)(F)F)c2)cc1O | . | . | . | . | . | . | /
O=C(COC(=O)c1ccc(S(=O)(=O)N2CCOCC2)cc1)Nc1nc(-c2ccccc2)cs1 | . | . | . | / | 6.2 | / | .
Cc1ccccc1NC(=O)c1cccc(NC(=O)c2ccco2)c1 | . | . | . | . | . | . | /
Cc1ccc(N(CC(=O)Nc2cc(C)cc(C)c2)S(=O)(=O)c2c(C)noc2C)cc1 | . | . | . | . | 7.6 | . | .
O=C1CSC(c2cn(-c3ccccc3)nc2-c2ccccc2)N1Cc1ccco1 (configuration not stated) | . | . | . | . | . | / | /
Cc1sc2ncnc(NCC(O)c3ccccc3)c2c1C (configuration not stated) | . | . | . | . | 2.7 | . | .
O=C(CC1CC1)Nc1ccc2c(c1)[C@H]1C[C@@H](CC(=O)N3CCOCC3)O[C@H](CO)[C@H]1O2 | / | / | / | / | / | . | /
O=C1NC(=S)N/C1=C/C=C/c1ccccc1 | . | . | . | . | . | . | /
CCOC(=O)c1ccc(N2C(=O)c3n[nH]c(C)c3C2c2ccccc2)cc1 (configuration not stated) | . | . | . | . | 28 | / | .
CCCCC(=O)Nc1ccc(NC(=O)c2ccc([N+](=O)[O-])cc2Cl)cc1OC | . | . | . | . | 12 | . | .
COc1ccc2[nH]c(=O)c(CN(CCO)S(=O)(=O)c3ccc(C)cc3)cc2c1 | . | . | . | . | . | . | /
Cc1ccc(NC(=O)COC(=O)c2c(-c3ccccc3)noc2C)cc1 | / | . | . | . | . | . | /
CCCCN(C(=O)CCNC(=O)NC12CC3CC(CC(C3)C1)C2)c1c(N)n(CCC)c(=O)[nH]c1=O | / | . | . | . | 5.1 | . | .
O=C(Nc1cc(Cl)ccc1-n1cncn1)c1ccc([N+](=O)[O-])s1 | . | . | . | . | 12 | / | 3.8
CCCC(=O)N(Cc1cc(=O)[nH]c2ccccc12)c1ccccc1 | . | . | . | . | 5.6 | . | .
SMILES | HSP90 refold inh | TWEAK-Fn14 inh | EBV LMP1 NFkB | TROY signal inh | aDG glyco up | LGR2 inh | aDG conf
O=C(COC(=O)CCC(=O)c1ccc(F)cc1)Nc1cccc(S(=O)(=O)N2CCOCC2)c1 | . | . | . | . | . | . | /
O=[N+]([O-])c1cc(-c2nc(-c3ccncc3)no2)cc([N+](=O)[O-])c1 | . | . | . | . | 8.7 | . | .
Cc1cc(C)n(-c2nc(NCCN(C)C)c3c4c(sc3n2)CCCC4)n1 | . | . | . | . | . | . | /
CC/C(=N\NC(=S)Nc1ccc(OC)cc1)c1ccc(OC(F)F)cc1 | . | . | . | . | . | . | /
CC(OC(=O)c1ccc(Cl)nc1)C(=O)NCc1ccc2c(c1)OCO2 (configuration not stated) | / | . | . | . | 7.2 | . | .
Cn1c(CC2C(=O)Nc3ccc(Br)cc32)nc2ccccc2c1=O (configuration not stated) | . | . | . | . | 5.2 | . | .
COc1ccc2c(Cl)c(-c3nnc(SCC(=O)c4ccccc4)n3C)sc2c1 | . | . | . | . | 4.3 | / | .
CC(C)C#Cc1cnc2c(c1)C(=O)N([C@H](C)CO)C[C@@H](C)[C@H](CN(C)C(=O)c1ccccn1)O2 | / | / | / | / | / | . | /
c1ccc2c(N3CCCCCC3)nc(-c3ccncc3)nc2c1 | . | . | . | . | 7.0 | / | .
CCC(=O)N1c2ccc(S(=O)(=O)N3CCN(c4ccc([N+](=O)[O-])cc4)CC3)cc2CC1C (configuration not stated) | . | . | . | . | 8.8 | . | .
COc1ccc(/C=C(\C#N)C(=O)NC(C)c2ccccc2)cc1O (configuration not stated) | . | . | . | . | . | . | /
CCNC(=O)C[C@H]1CC[C@H]2[C@H](COc3ccc(NC(=O)Nc4cccc(F)c4)cc3C(=O)N2C)O1 | / | / | / | / | / | . | /
CCn1cc(C(=O)N2CCCC(C(=O)c3ccc4ccccc4c3)C2)cn1 (configuration not stated) | . | . | . | . | 5.5 | . | .
Cc1c(Cl)ccc2c(C(N)=O)cc(-c3ccccn3)nc12 | . | . | . | . | 4.1 | . | .
CCC(=O)NC(c1cccs1)c1cc(Cl)c2cccnc2c1O (configuration not stated) | . | . | . | . | . | . | /
CC(C)n1c(SCC(=O)N2c3ccccc3Sc3ccccc32)nc2c1c(=O)n(C)c(=O)n2C | . | . | . | . | . | . | /
COc1cc(NC(=O)c2c(F)c(F)c(F)c(F)c2F)c(OC)cc1Cl | . | . | . | . | 7.7 | / | .
CC(C)COc1ccc(CSCCNC(=S)Nc2ccccc2)cc1 | . | . | . | . | 4.6 | / | 4.9
O=C(Cc1ccccc1)Nc1cccnc1 | . | . | . | . | . | . | /
Cc1ccc(S(=O)(=O)c2c(N)n(Cc3ccco3)c3nc4ccccc4nc23)cc1C | . | . | . | . | 40 | . | .
CC(C)N1CCN(c2ccc(OCC3COC(Cn4cncn4)(c4ccc(Cl)cc4Cl)O3)cc2)CC1 (configuration not stated) | / | . | . | . | 21 | . | 9.9
Cc1ccc(CN(C)C[C@@H]2OCc3cn(nn3)CCCC(=O)N([C@@H](C)CO)C[C@H]2C)cc1 | / | / | / | / | / | . | /
COc1ccc(S(=O)(=O)N2CCN(CC(=O)Nc3ccc(F)c(F)c3)CC2)cc1 | . | . | . | . | . | . | /
Cc1ccc(S(=O)(=O)N(C)C[C@H]2Oc3ccc(NC(=O)CCCN(C)C)cc3CC(=O)N([C@H](C)CO)C[C@H]2C)cc1 | / | / | / | / | / | . | /

Screening data as filed in PubChem BioAssay.
